TRPV1 agonist = activates the human vanilloid receptor TRPV1. Q8NER1. TRPV1-expressing cells, Fluo-8 calcium influx, agonist mode. activation, % at 8.33 µM. hit rate 0.19% among 320,000; in the data active = activation above about 80%; inconclusive = between about 30% and that limit; also: 0% is about no effect
Target sequence (Q8NER1 whole entry, looked up): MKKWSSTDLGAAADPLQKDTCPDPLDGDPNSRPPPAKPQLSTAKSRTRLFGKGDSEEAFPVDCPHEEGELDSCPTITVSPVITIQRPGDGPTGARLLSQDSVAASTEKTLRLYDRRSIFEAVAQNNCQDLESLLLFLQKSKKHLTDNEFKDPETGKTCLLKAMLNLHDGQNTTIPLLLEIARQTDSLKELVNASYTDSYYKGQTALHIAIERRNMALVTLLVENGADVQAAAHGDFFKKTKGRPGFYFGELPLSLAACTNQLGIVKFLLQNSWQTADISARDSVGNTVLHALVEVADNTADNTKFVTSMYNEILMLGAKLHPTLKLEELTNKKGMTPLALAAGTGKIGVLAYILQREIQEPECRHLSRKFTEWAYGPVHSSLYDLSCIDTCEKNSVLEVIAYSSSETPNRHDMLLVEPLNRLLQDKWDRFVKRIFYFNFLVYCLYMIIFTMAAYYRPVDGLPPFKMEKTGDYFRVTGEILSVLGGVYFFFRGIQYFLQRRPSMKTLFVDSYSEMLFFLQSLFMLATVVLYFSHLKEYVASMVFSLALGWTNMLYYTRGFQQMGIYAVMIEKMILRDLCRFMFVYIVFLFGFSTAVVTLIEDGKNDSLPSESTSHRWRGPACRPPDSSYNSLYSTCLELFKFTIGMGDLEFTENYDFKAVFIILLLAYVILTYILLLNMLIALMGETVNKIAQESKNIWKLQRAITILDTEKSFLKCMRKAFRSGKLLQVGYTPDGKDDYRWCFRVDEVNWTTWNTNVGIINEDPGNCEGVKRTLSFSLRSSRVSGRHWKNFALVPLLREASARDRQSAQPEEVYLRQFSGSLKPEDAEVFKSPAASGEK
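Fluo-8 calcium influx in TRPV1-expressing cells, kinetic read (ex 480/em 520 nm). Compound added and read 3 min for agonist activity, followed by capsaicin at EC20 final and 2 min further read for enhancement.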
Giardia kill = kills Giardia lamblia. activity change, % at 7.66 µM, hits read low. Giardia lamblia trophozoite viability. hit rate 0.15% among 340,000; in the data active = activity change below about -80%; inconclusive = between about -30% and that limit;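 also: parasites exposed to compound for two days anaerobically before the ATP read; % is scaled to controls: 0 for no effect and ±100 for the full control effect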
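Luminescence from cellular ATP indicates surviving trophozoites (100 cells/well) following 48 hrs anaerobic compound treatment at 37 deg C; signal develops 15-30 min at room temperature.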
FUS suppressor = FUS proteinopathy suppression in yeast; S. cerevisiae FUS-expressing, growth rescue, OD600, 24 h; Potency, µM (highest dose often 76.6 µM), hits mostly activators; hit rate 0.24% among 390,000; AID 1347120;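 also: potency is read from the fitted curve at half-maximal effect; plate controls were DMSO vehicle for no effect and reference control for full effect; nearly all actives have a fitted effect of over 55% in size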
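Quantitative HTS measuring growth restoration of FUS-toxic yeast. Galactose-induced cells (OD 0.005) were exposed 24hr at 30C to compounds at several concentrations, then absorbance at 600 nm was recorded.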
ELG1 DNA repair = inhibitors of ELG1-dependent DNA repair in HEK293T cells; HEK293T ELG1-luciferase reporter, luminescence, 16 h; DNA damage induced by 5-fluorouridine; Potency, µM (doses to about 46.1 µM), for inactives: top-dose activity change, negative = inhibition, usual class: inhibitors; hit rate 2.3% among 330,000; AID 504467; also: potency is read from the fitted curve at half-maximal effect; % is scaled to controls: 0 for no effect and ±100 for the full control effect; nearly all actives have a fitted effect of over 55% in size
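Step one: seed 2,000 cells per well. Step two: pin-transfer compound or DMSO alongside 5-fluorouridine. Step three: incubate 16 hr, 37 °C, 5% CO2. Step four: add ONE-Glo, wait 30 min, read luminescence.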
TRPV1 PAM = human TRPV1 potentiation; Q8NER1; TRPV1-expressing cells, Fluo-8 calcium influx, capsaicin EC20 potentiation; potentiation, % at 8.33 µM; hit rate 0.02% among 320,000; in the data active = potentiation above about 80%; inconclusive = between about 30% and that limit; also: 0% is about no effect
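TRPV1-expressing cells were cultured overnight at 35.5C and loaded with Fluo-8 calcium dye for 40 to 90 min at room temperature. After a 10 s baseline, compound was added and calcium influx was read kinetically for 3 min (ex 480/em 520 nm).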
* marks the source's active call; other numbers are inactive results; i = inactive; ? = inconclusive; · = not tested or not shown; ! = not confirmed by another sample. Rows were chosen to be rich in hits. Some 2.3% of all compounds tested hit in one or more screens of this group. Unless noted, calls follow the shape of the dose curve; as a rule, active = well fitted curve in the direction sought with a large enough effect; inconclusive = small, poorly fitted or top-dose-only effect, or another doubt; inactive = no such curve, though single readings can be large; an effect the other way counts as inactive or inconclusive.

SMILES	TRPV1 agonist	Giardia kill	FUS suppressor	ELG1 DNA repair	TRPV1 PAM
Cc1ccc(N(C)C(=O)Cn2cc(S(=O)(=O)N3CCCC3)c(S(=O)(=O)N3CCCC3)c2)cc1	·	·	i	·	·
O=C(CSc1nnc(SCc2cccc3ccccc23)s1)Nc1ccc(Oc2ccccc2)cc1	·	·	i	·	·
CCOc1ccc(CC2NCCc3cc(OCC)c(OCC)cc32)cc1OCC (configuration not stated)	-1	13	i	15µM*	-1
Brc1ccc(N=Nc2ccc3ccccc3n2)cc1	·	-81*	i	?	·
CC(C)Cn1c(SCC(=O)Nc2cccc(S(N)(=O)=O)c2)nc2ccccc2c1=O	?	7	i	16µM*	-4
CCC(=O)c1ccc(N2CCN(C(=O)Cc3ccccc3)CC2)c(F)c1	27	-12	i	-10%	-26
N#Cc1c(NC(=O)c2ccc([N+](=O)[O-])o2)sc2c1CCC2	0	-94*	i	?	-4
COc1cc2c(cc1NC(=O)C(C)Sc1ccc(NC(C)=O)cc1)oc1ccccc12 (configuration not stated)	0	21	?	16µM*	2
O=C(Nc1cccc(S(=O)(=O)N2CCCC2)c1)c1ccco1	·	-22	i	13%	·
COc1ccc(OC)c(/C=N\NC(=O)c2cc3c(ccc4ccccc43)o2)c1	0	-6	i	16µM*	6
COc1ccc(C(=O)CSc2nc(-c3ccccn3)nc(C)c2Cl)cc1	13	-20	i	16µM*	?
Cc1cc(Br)ccc1NC(=O)c1sc2nc3n(c(=O)c2c1C)CCCC3	·	·	i	·	·
O=C(CCNS(=O)(=O)c1ccccc1)N1CCN(C(c2ccccc2)c2ccccc2)CC1	30	·	·	23µM*	-13
Cc1cccc2cc(CN(Cc3nnnn3Cc3ccco3)C3CCCC3)c3nnnn3c12	18	1	i	21µM*	-2
Cc1cccc(OC(=O)c2cc(-c3ccc4c(c3)OCCO4)on2)c1	·	·	i	·	·
O=C(N/N=C/c1ccc([N+](=O)[O-])o1)c1cn(-c2ccccc2)nc1-c1ccc(Cl)cc1	-4	-90*	i	?	3
COc1ccc(CCNC(=O)c2cc3c(=O)n4ccccc4nc3n(C3CCCCC3)c2=N)cc1	3	14	i	23µM*	2
O=C(Nc1ccc(N2CCC(N3CCCCC3)CC2)c(C(=O)O)c1)c1ccccc1	·	·	i	·	·
Cc1cccc(NC(=O)c2c(C)oc3ncn(CC(C)C)c(=O)c23)n1	·	·	i	·	·
COc1ccc(N(C)S(=O)(=O)c2cccc(C(=O)NC3CCC(C)CC3)c2)cc1 (configuration not stated)	11	31	i	?	-18
O=C(NCCc1ccccc1)C(=O)NCC1OCCCN1S(=O)(=O)c1cc(F)ccc1F (configuration not stated)	-2	26	·	-25%	-6
COc1ccc(-c2cnnn2-c2ccc(NC(=O)/C=C/c3ccc(OC)c(OC)c3)cc2)cc1	-4	?	·	5.8µM*	-9
CC(C)C[C@H]1COc2cc(N3CCSCC3)ccc2S(=O)(=O)N1C	·	·	i	·	·
CCN1C(=O)[C@H]2[C@@H](c3ccc(-c4ccc(Cl)c(Cl)c4)cc3)N3CCCC[C@@]3(C(=O)OC)[C@H]2C1=O	-6	-2	i	25%	-65
COc1cc(C(=O)Nc2sc3c(c2C(=O)NCc2ccco2)CCCC3)cc(OC)c1OC	26	-3	i	?	21
SMILES	TRPV1 agonist	Giardia kill	FUS suppressor	ELG1 DNA repair	TRPV1 PAM
COc1cccc2[nH]c(C(=O)NCc3ccccc3)cc12	4	0	i	21µM*	2
CCOc1ccc(CN(C)C(=O)CNC(=O)c2ccccc2)cc1	2	20	i	1%	5
COCCN(Cc1cc2cc(C)ccc2nc1Cl)C(=O)Nc1ccccc1OC	7	-14	i	21µM*	-7
CCC(CO)Nc1ncnc2c1cnn2-c1ccc(C)cc1 (configuration not stated)	·	·	i	·	·
CCc1ccc(CN(Cc2ccco2)C(=O)c2cc(-c3ccc(C)c(F)c3)on2)cc1	·	·	i	·	·
COC(=O)c1cc(NC(=O)Cc2coc3cc(OC)ccc23)cc(C(=O)OC)c1	11	-13	i	16µM*	6
Cc1ccc(C(c2sc3nc(-c4ccco4)nn3c2O)N2CCC3(CC2)OCCO3)cc1 (configuration not stated)	·	·	i	·	·
Cn1c(=O)c2c(nc(NCCc3ccccc3)n2Cc2ccc(Cl)cc2)n(C)c1=O	·	·	i	·	·
CCOC(=O)[C@]12CCCC=C1N(Cc1ccc(Cl)cc1Cl)C(=O)[C@H](CC(=O)N1CCCC1)C2	·	·	i	·	·
CC(C)(C)c1ccc(C(=O)NNc2ncnc3c2cnn3-c2ccccc2)cc1	·	·	i	·	·
Cc1c(C(=O)Nc2cc(S(=O)(=O)N3CCOCC3)ccc2N2CCN(C)CC2)oc2ccccc12	-7	10	i	16µM*	14
Cc1ccc(NC(=O)N(Cc2cccs2)Cc2cc3cc4c(cc3[nH]c2=O)OCO4)cc1	-3	·	·	21µM*	-3
CCOc1ccc(N(C)S(=O)(=O)c2ccc3[nH]cc(C(=O)NCC4CCCO4)c(=O)c3c2)cc1 (configuration not stated)	2	12	i	23µM*	-1
COc1ccc(OC)c(NC(=O)CSc2ncnc3c2cnn3-c2ccccc2Cl)c1	2	-9	i	9.2µM*	8
C#CCNC(=O)C1CCN(c2ccc(S(=O)(=O)N3CCOCC3)cc2Cl)CC1	82*	-6	i	?	-11
O=C(CSc1nnc(-c2ccccc2)n1-c1ccc(Cl)cc1)Nc1cccc2ccccc12	·	·	i	·	·
Fc1ccc(Br)cc1C1C=C(c2ccc(Br)cc2)Nc2nnnn21 (configuration not stated)	·	·	i	·	·
CC1CN(S(=O)(=O)c2ccc(C(=O)Nc3ccc(S(=O)(=O)N4CCOCC4)cc3)cc2)CC(C)O1 (configuration not stated)	-2	-12	i	8.2µM*	9
CCN(CC(=O)Nc1c(C(=O)OC)[nH]c2ccc(Cl)cc12)c1ccc2c(c1)OCO2	29	-28	?	23µM*	-6
c1ccc(-c2cccc(CNc3nc(-c4ccccn4)nnc3-c3ccccc3)c2)cc1	·	·	32µM*	·	·
Cc1cc(C(=O)CN2C(=O)C(=O)N(Cc3ccccc3)C2=O)c(C)n1Cc1ccccc1	·	8	·	16%	·
CC1CCN(c2c(NCC3CCC(C(=O)N4CCc5ccccc5C4)CC3)c(=O)c2=O)CC1 (configuration not stated)	14	4	i	9.2µM*	0
COc1ccc(CCNC(=O)CCCCn2c(=O)c3ccccc3n(Cc3ccc(F)cc3Cl)c2=O)cc1OC	·	·	i	·	·
COc1ccc(C(C(=O)NC2CCCC2)N(C(=O)c2snc(C(N)=O)c2N)c2cccc(O)c2)cc1 (configuration not stated)	-4	26	?	16µM*	13
